HEK293 tox: kills HEK 293 cells. HEK 293 viability, ATP luminescence (CellTiter-Glo), 48-72 h. Potency, µM (series often up to 115 µM), actives largely listed as inhibitors. 94,000 tested, 6.6% active. AID 1345083; also: nearly all actives have a fitted effect of over 60% in size
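HEK 293 cells seeded at 250 cells/well were exposed to compound for 48 or 72 hr at 37 degree Celsius. Viability taken as ATP content by CellTiter-Glo luminescence.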
3T3 cytotox: kills NIH 3T3 cells; NIH 3T3 viability, CellTiter-Glo ATP luminescence, 48-72 h; AID 1345082; Potency, µM (doses to about 96.7 µM), most hits filed as inhibitors; 94,000 tested, 4.3% active; also: nearly all actives have a fitted effect of over 55% in size
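NIH 3T3 cells at 400 cells/well received 23 nL of compound by pintool and were incubated 48 or 72 h at 37 °C. Viability was read as ATP-coupled CellTiter-Glo luminescence.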
hNpr1 antagonist: antagonists of human natriuretic peptide receptor Npr1; AID 1347048; Potency, µM (highest dose often 46.3 µM), actives largely listed as inhibitors; HEK293 hNpr1 GloSensor cGMP, ANP-stimulated luminescence; 76,000 tested, 1.6% active; P16066; calls by dose curve; also: nearly all actives have a fitted effect of over 60% in size
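HEK293 cells stably expressing human Npr1 and cGMP GloSensor pGS-40F, loaded 2 h with 2% GloSensor reagent, given compound 30 min at room temperature. Luminescence read before and 20 min after 0.1 nM hNppA.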
Luciferase inh: blocks purified firefly luciferase enzyme activity | P08659 | purified P. pyralis luciferase, luminescence, biochemical | Potency, µM (top dose mostly 115 µM), most hits filed as inhibitors | 76,000 tested, 2.5% active | AID 1347043; also: nearly all actives have a fitted effect of over 65% in size
Target sequence (P08659 whole entry, looked up): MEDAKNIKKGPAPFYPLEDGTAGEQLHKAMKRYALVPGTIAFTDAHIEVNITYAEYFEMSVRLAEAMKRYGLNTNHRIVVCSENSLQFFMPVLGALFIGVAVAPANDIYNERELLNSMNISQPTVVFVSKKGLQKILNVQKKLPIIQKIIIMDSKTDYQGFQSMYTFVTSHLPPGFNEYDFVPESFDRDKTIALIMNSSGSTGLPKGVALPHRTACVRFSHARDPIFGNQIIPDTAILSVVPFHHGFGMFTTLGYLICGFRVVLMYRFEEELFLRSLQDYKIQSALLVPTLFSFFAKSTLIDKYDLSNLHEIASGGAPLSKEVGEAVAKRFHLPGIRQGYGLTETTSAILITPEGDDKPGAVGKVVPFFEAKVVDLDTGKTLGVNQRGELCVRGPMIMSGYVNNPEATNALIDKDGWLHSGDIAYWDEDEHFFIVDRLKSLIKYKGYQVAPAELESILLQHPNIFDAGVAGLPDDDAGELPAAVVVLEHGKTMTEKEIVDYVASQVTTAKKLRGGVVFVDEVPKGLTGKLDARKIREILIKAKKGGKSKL
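Biochemical qHTS: compound (6-point titration) added to 10uM D-luciferin plus 10uM ATP in Tris acetate pH 7.5 buffer with Mg, Tween-20 and BSA, then purified enzyme at 10nM; light output imaged.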
Hits are given with their value; – = inactive; ? = inconclusive; · = not tested or not shown. This is a sample that favours compounds with a hit; in the whole collection about 11% have one here. Unless noted, calls follow the shape of the dose curve; as a rule, active = well fitted curve in the direction sought with a large enough effect; inconclusive = small, poorly fitted or top-dose-only effect, or another doubt; inactive = no such curve, though single readings can be large; an effect the other way counts as inactive or inconclusive.

SMILES	HEK293 tox	3T3 cytotox	hNpr1 antagonist	Luciferase inh
Cc1n[nH]c(C)c1CNC(=O)C1CCN(C(=O)c2ncn3c2COC(c2ccc(F)cc2)C3)CC1 (stereo not drawn)	–	–	–	25µM
O=C(NCc1ccccc1Cl)C1CCN(Cc2ccccc2-c2ccccc2F)CC1	?	45µM	·	·
CC(C)(C)NC(=O)N1CC(c2noc(C3CCCN3CC3CC3)n2)C1 (stereo not drawn)	–	–	–	–
Cc1nc2c(c(-c3ccc(O)cc3)n1)CN(C(=O)C1CC1)CC2	–	–	–	–
C[S+](=O)([O-])CCn1ncc2cc(OCc3cccc(-c4cncnc4)c3)ccc21	?	?	–	35µM
Cc1ccc(-c2cc3n(n2)CCCN(C(=O)c2cc(CN4CCOCC4)on2)C3)o1	–	–	·	·
COCCn1c2c(c(=O)n1-c1ccccc1)CCN(C(=O)c1nc3ccccc3[nH]1)C2	–	89.1µM	–	–
COc1ccc(Nc2ccnc(N3CCN(C(=O)NC4CCCC4)CC3)n2)cc1	44.7µM	?	·	·
COC(=O)N1CCN(CCCn2nc3n(c2=O)CCCC3)CC1	–	–	·	·
CNC(=O)c1ccc2nc(-c3ccccn3)oc2c1	–	–	·	·
CCCC(O)CN1CCC(=O)N(CCOC)Cc2cc(F)ccc21 (stereo not drawn)	?	–	·	·
CNC(=O)c1cc(C)nc2onc(C3CCN([S+](C)(=O)[O-])C3)c12 (stereo not drawn)	–	–	·	·
COCCCNC(=O)c1cn2cc(-c3cccc(C#N)c3)sc2n1	?	45µM	·	·
O=C(CN1CCCCCC1)N1CC(Oc2ccccc2-c2nc(C3CC3)no2)C1	–	–	–	–
COc1cccc(-c2cc(C(=O)N[C@@H](C)c3ncccc3C)[nH]n2)c1	?	?	–	?
O=C(Nc1ccccc1)c1nc2c(o1)CCN(Cc1ccc(F)c(Cl)c1)CC2	?	?	3.98µM	8.91µM
O=C1CC2(CCN(Cc3ccsc3)CC2)Oc2ccccc21	?	?	–	45µM
COc1ccc(CN2CCc3nc(C(=O)Nc4ccc(Cl)cc4)oc3CC2)cn1	?	?	3.98µM	?
CCC1CCCCN1C(=O)c1ccc(-c2nnc3ccc(NC(=O)C4CCC4)cn23)cc1 (stereo not drawn)	?	?	–	–
Cc1noc(C)c1-c1cc2cc(CN(C)C)oc2c(Nc2ccn(C)n2)n1	?	?	–	–
CS(=O)(=O)c1ccc(-c2cnc([C@@H]3COCCN3Cc3ccc(Cl)cc3)[nH]2)cc1	79.4µM	?	–	–
O=C(c1ccccc1)N1CCC2(C1)C(=O)N(Cc1ccccc1)c1ccccc12 (stereo not drawn)	?	?	–	–
C[C@@H]1CN(C(=O)c2ccc3c(c2)NC(C)(CCCCc2ccccc2)CO3)C[C@H](C)O1 (stereo partly drawn)	?	?	?	–
COc1cccc(NC(=O)c2c(C)oc3ccn(Cc4ccc(F)cc4)c(=O)c23)c1	?	–	–	–
CCOc1ccc(CN2C[C@@H](NC(=O)c3cccnc3)C[C@H]2CO)cc1	–	–	–	–
SMILES	HEK293 tox	3T3 cytotox	hNpr1 antagonist	Luciferase inh
N#CCNC(=O)[C@@H]1CCCN1c1ccnc2ccnn12	–	–	·	·
Cc1cnc(C2CC2)n1C1CCCN(C(=O)C2CCC2)C1 (stereo not drawn)	–	–	–	–
O=C(Nc1cccc(-c2ccc(N3CCOCC3)nn2)c1)Nc1ccc(F)cc1F	?	?	–	2µM
Cc1nn(-c2ccccc2)c2c1C(C(C)C)N(C1CCCN([S+](=O)([O-])c3cccs3)C1)C2=O (stereo not drawn)	?	–	·	·
Nc1cc(C(=O)N2CCc3onc(-c4ccc(-c5ccccc5)cc4)c3C2)[nH]n1	18µM	?	13µM	?
COc1ccc(-c2ccc3ncc(Nc4cccc(O)c4)n3n2)cc1OC	63µM	?	–	–
COc1ccccc1Nc1ccnc(N2CCC[C@H]2C(=O)N2CCC(Cc3ccccc3)CC2)n1	39.8µM	?	·	·
COc1cccc(CNC(=O)c2c(C)oc3ccn(Cc4ccc(F)cc4)c(=O)c23)c1	40µM	?	–	–
Fc1ccccc1-c1n[nH]c2c1CN(Cc1cccn1-c1nccs1)CC2	?	–	–	–
COc1ccccc1NC(=O)Cn1c(=O)n(-c2ccccc2)c(=O)c2c1cc(C)n2C	–	–	–	–
O=C1CO[C@H]2CCN(CCCc3ccccc3)CC[C@@H]2N1c1ccccc1	100µM	89µM	–	–
COC(=O)[C@@H]1Cc2c([nH]c3ccccc23)[C@H]2C[C@@H](NCc3cccnc3)C[C@@H](c3ccc(F)c(F)c3)N21	25µM	?	–	–
Cc1ccc(S(=O)(=O)N2CCC(n3cnnc3C)CC2)cc1F	–	–	–	–
CC(C)NC(=O)N1CCNc2cnc(Nc3cccc(F)c3)nc2C1	?	?	?	–
COc1ccccc1CN1Cc2cc(NC(=O)c3ccc4c(c3)OCO4)ccc2OC(C)C1=O (stereo not drawn)	39.8µM	?	–	–
COCCN1C(=O)c2ccccc2C(C(=O)Nc2nc(C)cs2)C12CCCC2 (stereo not drawn)	–	–	–	–
c1cc(-c2noc([C@@H]3CCCN3Cc3ncc[nH]3)n2)cc(N2CCCC2)n1	100µM	?	–	–
CCOC(=O)C1CCN(C(=O)Cc2ccc(N(Cc3ccccc3)C(=O)c3ccco3)cc2)CC1	40µM	?	–	–
CC(C)CN1C(=O)CO[C@H](c2ccc(NC(=O)c3ccc(C(F)(F)F)cc3)cc2)[C@H]1CO	?	?	12.6µM	44.7µM
Cc1ccccc1[C@H]1C[C@@H](O)[C@@H](O)[C@@H]1NC(=O)c1nc2ccccc2s1	?	?	–	–
CNC(=O)c1cc(C2CC2)nc2c1c(C1CCCN1C(=O)c1ccccc1)nn2C (stereo not drawn)	–	–	·	·
COc1ccc(Nc2cc(-c3cccs3)nc3c(C)noc23)cc1OC	63.1µM	44.7µM	–	–
CCOC(=O)c1ccc(N2CCN(CCC3c4cccnc4C(=O)N3c3c(C)cccc3C)CC2)cc1 (stereo not drawn)	35µM	?	·	·
NCc1ccc(-c2cccnc2)cc1	–	–	·	·
O=C(c1cn2ccccc2n1)N1C[C@@H](CO)[C@H](c2ccncc2)C1	–	–	–	–
SMILES	HEK293 tox	3T3 cytotox	hNpr1 antagonist	Luciferase inh
CCC(CC)NC(=O)[C@H]1CN(Cc2ccccc2)C[C@H]1C(=O)O	–	–	·	·
COc1ccc(C(=O)Nc2ccc([C@H]3OCC(=O)N(Cc4ccncc4)[C@@H]3CO)cc2)cc1OC	–	89.1µM	–	–
Cc1noc(C)c1-c1cc2c(cc(C)n2CCN(C)C)c(-c2ccsc2)n1	–	?	–	–
Cc1nccn1C(C)C(=O)NCc1cccnc1N(C)Cc1ccccc1 (stereo not drawn)	–	–	–	–
Cc1ccc2c(n1)N(C)[C@H](CO)CCN(CC1CCCCC1)C2	44.7µM	?	–	–
O=C(C1CCOCC1)N1CCc2c(n(Cc3ccccc3)n(-c3ccccc3)c2=O)C1	–	100µM	–	–
COC1C(=O)N(c2cccc(F)c2)C12CCN(C(=O)Nc1ccccc1F)CC2 (stereo not drawn)	–	–	–	–
CN1CCC(OC2CCN(C(=O)c3ccc(F)cc3F)CC2)CC1	–	–	–	–
